Consider 18 molecules from PubChem BioAssay (NCATS).

Molecules are shown by their SMILES. Inconclusive results are not listed. Entries that show only a call come without a potency. Activity calls are given as the source filed them. Calls come from the whole dose curve; as a rule, active = well fitted inhibition curve with a large enough effect; inconclusive = small, poorly fitted or top-dose-only effect; inactive = flat fitted curve, though single readings scatter.

Phospholipid hydroperoxide glutathione peroxidase GPX4 (Homo sapiens), sequence (P36969 whole entry, looked up): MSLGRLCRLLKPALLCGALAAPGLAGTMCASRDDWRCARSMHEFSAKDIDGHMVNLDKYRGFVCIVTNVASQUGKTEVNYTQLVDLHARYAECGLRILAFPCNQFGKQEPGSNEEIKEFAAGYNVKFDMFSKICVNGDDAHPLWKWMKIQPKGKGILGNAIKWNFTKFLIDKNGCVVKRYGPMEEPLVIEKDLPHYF

This assay addresses Phospholipid hydroperoxide glutathione peroxidase GPX4 (Homo sapiens) (UniProt P36969). Kind of assay: Primary qHTS Assay for Inhibitors of Recombinant Selenoprotein Glutathione Peroxidase 4 (GPX4) (AID 1845192). Note: nearly all actives have a fitted effect of over 65% in size. The following applies: recombinant GPX4, GR-coupled NADPH fluorescence, 15 min; series mostly up to 50 µM. An outline of the steps: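 GR-coupled readout: 100 nM GR, 1 mM GSH, 0.5 mM NADPH; NADPH fluorescence (ex 340/em 450 nm) read at t=0 and after 15 min RT. GPX4 200 nM, preincubated 30 min with compound; substrate 0.5 mM CHP.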
In general terms: In qHTS, concentration-response curves come from the screen itself.
Regarding `CC(C)NC[C@H](O)c1ccc(O)c(O)c1`, the Potency entry is “inactive”.
Then `CNCCC(Oc1ccc(C(F)(F)F)cc1)c1ccccc1` (stereo not drawn), with “inactive”.
In the case of `CC1=C(C/C=C(\C)CCC[C@H](C)CCC[C@H](C)CCCC(C)C)C(=O)c2ccccc2C1=O` it was “inactive”.
Then `NC1[C@H]2CN(c3nc4c(cc3F)c(=O)c(C(=O)O)cn4-c3ccc(F)cc3F)C[C@@H]12` (stereo partly drawn), with “inactive”; and `CSc1ccc2c(c1)N(CCC1CCCCN1C)c1ccccc1S2` (stereo not drawn), with “inactive”.
On to `CCCn1cnc2c1c(=O)n(CCCCC(C)=O)c(=O)n2C`, for which the Potency result is “inactive”.
In the case of `CCN(CC)CCNC(=O)c1c(C)[nH]c(/C=C2\C(=O)Nc3ccc(F)cc32)c1C` it was “inactive”; in that of `COC(=O)C1=C(C)NC(C)=C(C(=O)OC)C1c1ccccc1[N+](=O)[O-]`, “inactive”.
Consider `CC1=C(/C=C/C(C)=C/C=C/C(C)=C/C(=O)O)C(C)(C)CCC1`, for which the Potency result is “inactive”.
In the case of `CC(CN(C)C)CN1c2ccccc2CCc2ccccc21` (stereo not drawn) it was “inactive”.
Then `CN(C)CCC=C1c2ccccc2CCc2ccccc21`, with “inactive”; and `CC(=O)c1ccc2c(c1)N(CCCN(C)C)c1ccccc1S2`, with “inactive”.
Then `CC1=C(CC(=O)O)c2cc(F)ccc2/C1=C\c1ccc(S(C)(=O)=O)cc1`, with “inactive”.
As for `OCCN1CCN(CCCN2c3ccccc3Sc3ccc(Cl)cc32)CC1`, the Potency entry is “inactive”.
In the case of `CN(C)CCOC(C)(c1ccccc1)c1ccccn1` (stereo not drawn) it was “inactive”.
In the case of `C[C@H](NC(CCc1ccccc1)C(=O)O)C(=O)N1CCC[C@H]1C(=O)O` (stereo partly drawn) it was “inactive”.
On to `Nc1ncnc2c1ncn2[C@@H]1O[C@H](CO)[C@@H](O)[C@H]1O`, for which the Potency entry was “inactive”.
For `CC1=C(CC(=O)O)c2cc(F)ccc2/C1=C\c1ccc(S(C)=O)cc1` (stereo not drawn), the Potency entry is “inactive”.
